# Laboratory results taken from PubChem BioAssay AID651832 (Vanderbilt Specialized Chemistry Center, 2012).
# Assay: off-target radioligand binding panel, profiling panel, selectivity assay for M5 PAM project, biochemical, Eurofins PanLabs, competition binding (AID 651832)
# Details: at 10 µM, stronger effect = higher value
compound,measurement,setting,value
O=C1C(=O)N(CCOc2ccccc2)c2ccc(OC(F)(F)F)cc21,"inhibition of radioligand binding, muscarinic M1",,22%
same,inhibition,measured here: adenosine A3 binding,57%
same,inhibition,measured here: adrenergic alpha1A binding,71%
same,inhibition,measured here: adrenergic alpha1B binding,66%
same,inhibition,measured here: cannabinoid CB1 binding,72%
same,inhibition,measured here: dopamine D1 binding,73%
same,inhibition,measured here: dopamine D3 binding,59%
same,inhibition,measured here: glucocorticoid receptor binding,88%
same,inhibition,measured here: hERG binding,21%
same,inhibition,measured here: histamine H2 binding,95%
same,inhibition,measured here: mu opioid binding,78%
same,inhibition,measured here: muscarinic M2 binding,-2%
same,inhibition,measured here: norepinephrine transporter binding,77%
